The values below come from ChEMBL document CHEMBL4513216, “Probing the Open Global Health Chemical Diversity Library for Multistage-Active Starting Points for Next-Generation Antimalarials” (ACS Infect Dis, 2020).

About 8,600 (12%) of roughly 69,000 compounds showed an effect of 50% or more. Many of the other results were omitted from the sample, so strong results are more common in it than they were.

In this assay the test system is Plasmodium berghei. Put plainly: Screen against P. berghei liver stage (PbLuc), transformed with Luciferase, at 10uM. The format is functional, HepG2. The conditions noted are these: tested at 10 uM.
In the case of `Cc1ccc(OCCN(C)C(=O)CCCC(N)=O)c(C)c1`, the INHIBITION was -7.65%.
The same measure for `CC(=O)N1CCc2nnc(C3CCCN3CC3CCCCC3)n2CC1` (centres undefined): -5.71%; for `COc1ccc2c(ccn2CCC(=O)Nc2n[nH]c(C(C)C)n2)c1`: -45.5%; for `COc1ccccc1N1CCC(CNCc2cccc(OC)c2OC)C1` (centres undefined): 59.4%.
As for `COCc1ccc(C(=O)NCCCNc2ccc(C(F)(F)F)cn2)cc1`, the figure is 24.15%; as for `COCc1cc(N(C)CCc2c(C)n[nH]c2C)ncn1`, 26.7%; as for `COCC(=O)N[C@@H]1CN(Cc2ccc3c(c2)OCCO3)C[C@H]1O`, 52%.
As for `Cn1cc(CN2CCC3(CC2)CC(Nc2nccs2)CO3)cn1` (centres undefined), the figure is 13.6%; as for `O=C(NCC1CC1)c1cc2c(s1)CCN2C(=O)c1ccc(F)cc1`, 4.57%.
`CCOc1ccc(N2CCCN=C2NC(=O)c2ccc(Cl)cc2)cc1`: the INHIBITION is 19.3%.
As for `Cn1cccc1C(=O)N1CCCC2(CCCN2Cc2cccnc2)C1` (centres undefined), the figure is 56.9%; as for `CCOc1c(Br)cc(CNC(C)c2nnc3n2CCC3)cc1OC` (centres undefined), 50.8%; as for `N[C@H]1CN(C(=O)c2ccccc2Oc2ccccc2)C[C@@H]1C1CC1`, 31.2%.
As for `CCc1noc(C)c1C(=O)NCC(c1ccc(C)cc1)N(C)C` (centres undefined), the figure is -25.4%; as for `CCCNCc1cc2c(C)cc(C)cc2n2c(=O)n(C)nc12`, 33%; as for `COCC1CN(C(=O)c2cccn2C)Cc2nccn2C1` (centres undefined), 42.1%.
As for `COCCCNC(=O)c1ccccc1-n1cc(CN(C)C)cn1`, the figure is 20.8%.
With `Cc1ccccc1C(=O)N1C[C@@H]2CCN(c3cccnc3)C[C@@H]2C1`, the INHIBITION was 68.4%.
The same measure for `c1cnn(C2CN(Cc3nc(-c4ccsc4)no3)C2)c1`: 17%; for `Cc1ccc(S(=O)(=O)N2CCOCC2C#N)c(F)c1` (centres undefined): -26.1%; for `COCc1nnc2n1CCN(Cc1ccoc1)C2`: 33%.
The same measure for `CC(C)Cc1cc(NC(=O)c2ccncc2)n(C)n1`: 48.4%; for `CCOCCCNCc1cc2c(C)cc(C)cc2n2c(=O)n(C)nc12`: 51.5%; for `COc1cccc2c1N(CC(=O)Nc1ccc(Cl)cn1)CCC2`: 33.1%.
The same measure for `COc1ccc(N2CCC(N(C)C(C)C(=O)N(C)C)CC2)cc1` (centres undefined): 45.3%.
For `CC(=O)N1CCCC2(C1)CN(c1ncc(C)cn1)CCO2` (centres undefined), the INHIBITION came to -5.63%.
With `C[C@@H]1CN(C2CCN(c3ccccc3F)CC2)CC[C@]1(C)O`, the INHIBITION was 7.31%.
With `c1ccc(CN2C[C@@H]3CC[C@H]2CN(Cc2nnc(C4CC4)o2)C3)cc1`, the INHIBITION is listed as 45.4%.
Turning to `Cc1cc2c(=O)n3c(nc2s1)CCN(Cc1cnc(C)n1C)CC3`, the INHIBITION was 23.2%.
As for `Cc1cccc(C(=O)N2CCO[C@H]3[C@H](OCCN(C)C)CC[C@@H]32)n1`, the figure is 54%.
The same measure for `N#Cc1cccc(C(=O)N2CCn3c(Cn4cncn4)cnc3C2)c1`: -17.2%; for `COc1cc(C2(C(=O)N3CCN(CC(C)(C)O)CC3)CC2)ccc1C`: 52.3%.
As for `O=c1c2cn[nH]c2nc(SCCN2CCOCC2)n1-c1ccccc1`, the figure is 21.5%; as for `CCOC(=O)Cn1c(=O)[nH]c2cn(-c3ccccc3)c(=O)n21`, 7.3%.
As to `CC(C(=O)Nc1ccccn1)n1ccc(C(F)(F)F)n1` (centres undefined), the INHIBITION was found to be 11%.
As for `CCc1ncc(C(=O)N(C)CCc2nc3cc(OC)ccc3[nH]2)cn1`, the figure is 59.1%; as for `COCC1CN(C(=O)COc2ccccc2C)Cc2ncn(C)c21` (centres undefined), -9.42%; as for `CCN(CC)CC(=O)NCCc1csc(N2CCCC2)n1`, 9.48%.
As to `Cc1nc(C)c2c(n1)CCN(Cc1ccco1)CC2`, the INHIBITION is recorded as -53.2%.
As for `N#CC1(NC(=O)c2c(F)ccc(OC(F)F)c2F)CCOCC1`, the INHIBITION is listed as -11.7%.
As for `COc1ccc(S(=O)(=O)NCCC(=O)NCc2ccoc2)cc1OC`, the figure is 3.77%.
As for `Cc1nc(CN2C(=O)COC3(CCN(C(N)=O)CC3)C2C)cs1` (centres undefined), the figure is -10.3%; as for `CN(C)CCN1C(=O)CCC12CCCN(C(=O)CC1CC1)CC2` (centres undefined), 51.9%.
As for `O=C1Nc2ccccc2/C1=C1\CCCN1`, the figure is 43.4%; as for `CCCNC(=O)c1cccc(CNCc2csc(CC)n2)c1`, 12.3%; as for `Cc1cc2nc(SCC(=O)NC(C)C)n(Cc3ccco3)c(O)c-2n1`, 12.6%.
Turning to `COC1CCN(c2ccc(F)cc2CN(C)CC(N)=O)CC1`, the INHIBITION was found to be -3.83%.
As to `COCC(c1cccc(C(F)(F)F)c1)N(C)C(=O)c1cc(C)no1` (centres undefined), the INHIBITION is recorded as -16.4%.
As for `O=C(Cc1csc(-c2nnc[nH]2)n1)N1CCCC1Cn1cccn1` (centres undefined), the figure is 39.5%.
The same measure for `CCCNC(=O)C1CCN(CC(O)c2ccccc2C(F)(F)F)CC1` (centres undefined): -4.12%.
As for `COCCCC1(C(=O)O)CCCN(C(=O)c2ccc(C(C)C)[nH]c2=O)C1` (centres undefined), the figure is 30.4%; as for `COCc1nc(C(=O)NS(=O)(=O)c2ccc(F)c(F)c2)cs1`, 21.1%; as for `Cn1ccc(CN2CCC3(CC2)CC(Nc2ccccn2)CO3)n1` (centres undefined), 37.9%.
Consider `CCN(CC)C1CCN(C(=O)c2cc(-n3cccn3)ccc2Cl)CC1`, for which the INHIBITION is 14.6%.
The same measure for `CN1CCOC(CNC(=O)CCCc2ccccc2)C1` (centres undefined): -4.15%; for `CC(C)=CCN1C[C@@H]2CC[C@H]1CN(C(=O)c1ccc(S(N)(=O)=O)cc1)C2`: 39.4%.
As for `CCc1ccc(C2CC(=O)Nc3c2c(=O)[nH]n3C(C)C)cc1` (centres undefined), the figure is 79.7%.
As for `CN1CCO[C@@H]2CN(C(=O)COc3cccc(Cl)c3)C[C@@H]2C1`, the figure is 34.9%; as for `CN1CCOC(C(=O)Nc2ccc3[nH]nnc3c2)C1` (centres undefined), 59.7%.
